Compound activity from PubChem.
HttQ103 aggreg: mutant huntingtin aggregation inhibition; Potency, µM (titrated, usually from 46.1 µM), for the others: at the highest dose activity change, negative = inhibition, usual class: inhibitors; hit rate 1.1% among 220,000; PC12 HttQ103-GFP aggregates, Acumen cytometry, 40 h; AID 1688; active = well fitted curve in the direction sought with a large enough effect; inconclusive = small, poorly fitted or top-dose-only effect, or another doubt; inactive = no such curve, though single readings can be large; an effect the other way counts as inactive or inconclusive; also: potency is read from the fitted curve at half-maximal effect; % is scaled to controls: 0 for no effect and ±100 for the full control effect; nearly all actives have a fitted effect of over 60% in size
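Ecdysone-promoter PC12 model expressing HTT exon 1 Q103 fused to GFP, induced by tebufenozide at 100 nM final. Compounds titrated; aggregates sized 1–25 µm scored on a 488 nm laser cytometer.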
HPGD inh: blocks human HPGD enzyme activity; purified HPGD, NADH fluorescence kinetic, PGE2 substrate; Potency, µM, for the others: at the top dose activity change, negative = inhibition, actives largely listed as inhibitors; hit rate 4.3% among 150,000; AID 894; also: potency is read from the fitted curve at half-maximal effect; % is scaled to controls: 0 for no effect and ±100 for the full control effect
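NADH formation kinetics: reaction with 30 uM PGE2 and 1 mM NAD+ (final), 20 nM enzyme, Tris-HCl pH 8 with Tween 20, after 15 min compound preincubation at room temperature. Fluorescence change, last versus first of five reads.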
ALDH1A1 inh: inhibitors of human aldehyde dehydrogenase 1A1; P00352; Potency, µM (doses to about 75.3 µM), without a hit: at the top dose activity, negative = inhibition, usual class: inhibitors; hit rate 7.3% among 220,000; Purified ALDH1A1, NADH fluorescence, propionaldehyde substrate;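 also: potency is read from the fitted curve at half-maximal effect; plate controls were no enzyme wells and a reference inhibitor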
HTT cytoprotect: protects HTT-Q103 PC12 cells, measured by ATP. PC12 HTT-Q103 induced, cytoprotection, ATP luminescence, 40 h. hit rate 0.14% among 230,000. AID 1471. Potency, µM (doses to about 56.4 µM), for the others: cytoprotection (ATP increase), usual class: activators; active = well fitted curve in the direction sought with a large enough effect; inconclusive = small, poorly fitted or top-dose-only effect, or another doubt; inactive = no such curve, though single readings can be large; an effect the other way counts as inactive or inconclusive; also: potency is read from the fitted curve at half-maximal effect; % of control where 0% means no effect; nearly all actives have a fitted effect of over 45% in size
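Stable PC12 Q103-GFP cells in serum-supplemented, phenol red-free DMEM; induction by tebufenozide at 100 nM final; compound dose series; cell viability quantified luminescently from ATP.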
JMJD2E inh: blocks human JMJD2E demethylase activity. Potency, µM (top dose mostly 57.1 µM), inactives show top-dose activity change, negative = inhibition, most hits filed as inhibitors. B2RXH2. hit rate 1.6% among 230,000. JMJD2E catalytic domain, FDH-coupled NADH fluorescence (FDH is formaldehyde dehydrogenase). AID 2147;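 also: potency is read from the fitted curve at half-maximal effect; 0% = wells with enzyme and -100% = buffer wells without enzyme; nearly all actives have a fitted effect of over 50% in size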
CBFb RUNX1 block: inhibitors of human CBF-beta and RUNX1 interaction; Q01196+Q13951; 230,000 tested, under 10 active; Potency, µM (titrated, usually from 59.8 µM), for inactives: at the top dose activity, negative = inhibition, hits mostly inhibitors; AlphaScreen CBFb-His/RUNX1-biotin binding, biochemical; active = well fitted curve in the direction sought with a large enough effect; inconclusive = small, poorly fitted or top-dose-only effect, or another doubt; inactive = no such curve, though single readings can be large; an effect the other way counts as inactive or inconclusive; also: % of control where 0% means no effect
Target sequence (Q01196 whole entry, looked up): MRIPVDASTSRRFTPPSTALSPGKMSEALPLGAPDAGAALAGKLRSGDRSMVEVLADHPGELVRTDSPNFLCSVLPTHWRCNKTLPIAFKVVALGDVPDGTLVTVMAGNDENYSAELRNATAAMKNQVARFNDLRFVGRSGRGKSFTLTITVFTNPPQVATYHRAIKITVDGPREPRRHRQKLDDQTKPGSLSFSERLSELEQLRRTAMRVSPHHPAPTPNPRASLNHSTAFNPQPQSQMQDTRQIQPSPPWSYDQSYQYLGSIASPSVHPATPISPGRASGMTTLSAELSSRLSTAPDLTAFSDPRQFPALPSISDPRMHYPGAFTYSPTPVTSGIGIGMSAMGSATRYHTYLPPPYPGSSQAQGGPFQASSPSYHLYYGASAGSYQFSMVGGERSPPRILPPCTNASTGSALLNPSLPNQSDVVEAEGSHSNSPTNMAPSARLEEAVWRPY
Target sequence (Q13951 whole entry, looked up): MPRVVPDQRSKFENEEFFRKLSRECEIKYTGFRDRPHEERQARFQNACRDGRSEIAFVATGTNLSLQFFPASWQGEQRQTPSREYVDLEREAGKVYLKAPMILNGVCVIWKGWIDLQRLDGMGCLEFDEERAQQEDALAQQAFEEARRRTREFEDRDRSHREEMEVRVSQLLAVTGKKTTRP
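Room-temperature protein-protein interaction test with 30 nM each of His-tagged CBF-beta and biotinylated RUNX1, 15 min with compound, then 90 min with nickel plus streptavidin beads. Signal read in AlphaScreen mode.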
* = called active by the depositor; ? = inconclusive; . = no result shown; [ ] = remark or other dose. A selection: hits, their analogues and other compounds. The true share with any hit is near 9.8%. Unless noted, calls follow the shape of the dose curve; as a rule, active = well fitted inhibition curve with a large enough effect (not every such curve was filed as active); inconclusive = small, poorly fitted or top-dose-only effect, or another doubt; inactive = no such curve, though single readings can be large or run the other way.

SMILES	HttQ103 aggreg	HPGD inh	ALDH1A1 inh	HTT cytoprotect	JMJD2E inh	CBFb RUNX1 block
O=C(COC(=O)C1CC(=O)N(Cc2ccco2)C1)c1ccc(OC(=O)c2ccco2)cc1 (configuration not stated)	2.8%	17.8µM*	1.58µM*	13.4%[10 µM]	2.8%	?
O=C(NCCc1c[nH]c2ccc(Cl)cc12)c1cccnc1	-22.8%	15.8µM*	11.2%	13.5%	-0.3%	5.7%
CCNC(=O)COC(=O)CCNC(=O)c1ccc(Cl)cc1	4.4%[9.22 µM]	.	.	25.6%[10 µM]	-1.5%	8.7%
Nc1ccccc1N=c1ssnc1Cl	7.8%	.	?	-32.7%	?	16.4%
CN(C)S(=O)(=O)c1ccc(N2CCN(S(=O)(=O)c3ccc(F)cc3)CC2)c(Cl)c1	10µM*	-3.4%	7.0%	-22.4%[10 µM]	12.6%	2.8%
COc1cccc(/C=N/NC(=O)C[n+]2ccccc2)c1O	10.9%	-0.4%	1.7%	10.2%[10 µM]	14.1µM*	?
CN1C(=O)C(O)(CC(=O)c2ccccc2O)c2cc(Br)ccc21 (configuration not stated)	18.4%	-6.8%	-3.9%	-12.8%[10 µM]	4.5%	16.1%
CC1(C)[C@@H](O)CC[C@]2(C)C3C(O)C=C4[C@H]5C[C@@](C)(C(=O)O)CC[C@]5(C)CC[C@]4(C)[C@]3(C)CC[C@@H]12 (some centres not stated)	22.2%[9.22 µM]	.	.	17.9%[10 µM]	-7.0%	20.7%
CC1=CC(C)(C)Nc2ccc(OC(=O)CN3C(=O)CCC3=O)cc21	6.31µM*	-19.9%	-17.7%	-89.5%	?	0.0%
CN(C(=O)CSc1nc2ccccc2n1CCc1ccccc1)C1CCS(=O)(=O)C1 (configuration not stated)	-0.7%	-14.0%	22.4µM*	-6.5%	-2.6%	1.5%
CCCn1c2ccccc2c2nnc(SCC(=O)OCC)nc21	-18.6%	-29.1%	?	-0.8%	9.1%	-7.3%
C[C@]1(C(=O)NCc2cc(F)cc(C(F)(F)F)c2)C=C[C@@H](Cc2ccccc2)N1C(=O)c1ccccc1	-19.1%	-18.9%	5.2%	15.3%	2.2%	?
COCCn1c(=O)c(CCc2ccccc2)nc2cnc(Oc3ccc(OC)cc3)nc21	.	.	?	-96.6%	.	.
CSc1ccc(C(=O)C2CCCN(Cc3cccc4nccnc34)C2)cc1 (configuration not stated)	-16.5%[9.22 µM]	.	.	-4.7%[10 µM]	-14.3%	7.1%
O=C(CSCc1cnn(-c2ccccc2)c1-n1cccc1)NCc1ccccn1	4.0%	.	9.3%	?	-6.2%	-6.6%
Nc1ccc(N2CCOCC2)c2nonc12	0.5%[9.22 µM]	.	20µM*	17.1%[10 µM]	23.8%	13.1%
Cc1cc(NC(=O)C2CCCC2)nc2c1c(=O)oc1ccccc12	-15.3%	-20.0%	14.1µM*	-28.6%	-6.3%	7.3%
COC(=O)CCC(NC(=O)OCc1ccccc1)C(=O)NC(CC(C)C)C(=O)OC (configuration not stated)	3.4%	-7.0%	4.4%	-33.0%	-0.3%	-1.0%
COc1ccc(NC2=C(NCCO)C(=O)c3ccccc3C2=O)cc1	-0.8%	-18.1%	11.2µM*	-15.1%[10 µM]	?	3.2%
COc1ccc(C(CNC(=O)c2ccc(S(=O)(=O)N(C)C)cc2)N2CCCC2)cc1 (configuration not stated)	6.0%	.	4.47µM*	-3.7%	-2.4%	-23.1%
Cn1nnnc1SCC(=O)N(C1CCCCC1)C1CCS(=O)(=O)C1 (configuration not stated)	25.8%	.	?	.	-36.8%	-2.6%
O=C1N/C(=C/c2cccn2-c2ccc(F)cc2)C(=O)N1Cc1ccccc1F	-22.1%	-1.9%	?	-4.7%[10 µM]	-6.2%	1.9%
Cc1ccc(S(=O)(=O)N(CC(=O)N2CCC(C)CC2)c2cccc(C)c2)cc1	-6.3%	-8.7%	11.2µM*	16.4%	-1.6%	-12.3%
COc1ccc(C(=O)NN/C(C)=C/C(=O)C(F)(F)C(F)(F)C(F)(F)F)cc1	11.2µM*	-13.6%	-3.5%	40.7%[10 µM]	10.2%	6.0%
O=C(NNS(=O)(=O)c1ccc(Br)cc1)c1cccs1	-8.0%[9.22 µM]	.	-1.6%	-3.4%[10 µM]	12.7%	8.5%
O=C(CC1Sc2ncnn2C1=O)Nc1ccc(Br)cc1 (configuration not stated)	-6.2%	15.8µM*	7.94µM*	22.2%[10 µM]	2.24µM*	5.0%
CCOc1ccc(-c2nc3n(c(=O)c2C#N)CCS3)cc1	-0.3%[9.22 µM]	.	?	7.3%[10 µM]	?	-3.5%
CCCS(=O)(=O)N1CCC(C(=O)NCCCN(CC)c2cccc(C)c2)CC1	31.6µM*	-7.6%	2.6%	.	0.5%	4.2%
O=C1N=C(N2CCCC2C(=O)O)S/C1=C\c1ccco1 (configuration not stated)	-14.0%	.	-9.9%	-46.0%	22.4µM*	-11.7%
COc1ccccc1C1CC(=O)NC(C)=C1C(=O)OC(C)C (configuration not stated)	19.3%[9.22 µM]	.	4.3%	14.1%[10 µM]	-0.1%	1.7%
